{
  "source": "PubChem BioAssay (NCI)",
  "test_system": "MDA-MB-468 breast",
  "experiment": "NCI-60 one-dose screen, 48 h (100 = growth as untreated, 0 = no growth, -100 = all killed)",
  "conditions": "10 µM unless noted",
  "note": "Compounds without any hit were thinned out: in the full panel of roughly 83,000, 20% have a hit.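 Activity criterion: percent growth below 10, measured after cells in 96-well plates were exposed to a single compound concentration for 48 hours.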 Values without a mark were called inactive. Active and inactive are the calls of the source.",
  "data": [
    {"smiles": "CCCN1CC(c2ccc(OC)c(OC)c2)=C(c2cn(C(=O)OCC)c3ccccc23)C1=O", "values": [
      {"measurement": "growth", "result": "6.47% (active)"}
    ]},
    {"smiles": "Cc1ccc(CSCc2ccc(C(=O)NC3CC3)o2)cc1", "values": [
      {"measurement": "growth", "result": 49.2, "unit": "%"}
    ]},
    {"smiles": "Nc1n[nH]c2cccc(C#Cc3cccc(NC(=O)c4cccc(C(F)(F)F)c4)c3)c12", "values": [
      {"measurement": "growth", "result": 79.3, "unit": "%"}
    ]},
    {"smiles": "c1ccc(-c2cccc(-c3ccccn3)n2)nc1", "values": [
      {"measurement": "growth", "result": "-15.6% (active)"}
    ]},
    {"smiles": "CC(C)(C)n1nnnc1C(Nc1nccs1)c1cc2cccc3ccc4cccc1c4c32", "note": "(stereo not given)", "values": [
      {"measurement": "growth", "result": "-35.2% (active)"}
    ]},
    {"smiles": "COc1ccc([C@@H]2[C@@H](Oc3ccccc3)C(=O)N2c2cc(OC)c(OC)c(OC)c2)cc1F", "values": [
      {"measurement": "growth", "result": "4.05% (active)"}
    ]},
    {"smiles": "COC1=CC(c2ccc[nH]2)=N/C1=C\\c1[nH]c(C)c(C(=O)CCC(=O)Oc2ccc3c(c2)CCC2C3CC[C@]3(C)[C@@H](O)CC[C@@H]23)c1C", "note": "(stereo not given in full)", "values": [
      {"measurement": "growth", "result": 39.4, "unit": "%"}
    ]},
    {"smiles": "O=Nc1ccc(O)c(=O)cc1", "values": [
      {"measurement": "growth", "result": "-53.1% (active)"}
    ]},
    {"smiles": "Oc1ccc(/C=N/NC(=S)Nc2ccccc2)nc1", "values": [
      {"measurement": "growth", "result": "-37.7% (active)"}
    ]},
    {"smiles": "COc1cc2c(cc1-c1c(C)noc1C)ncc1nc(C3CCC(F)(F)CC3)n(C3CCC(OC(F)F)CC3)c12", "note": "(stereo not given)", "values": [
      {"measurement": "growth", "result": 43.4, "unit": "%"}
    ]},
    {"smiles": "COc1ccc(/C=N/NC(=O)Cn2c(Cc3cccc4ccccc34)nc3ccccc32)cc1", "values": [
      {"measurement": "growth", "result": 92.4, "unit": "%"}
    ]},
    {"smiles": "Brc1cnc2ccccc2c1", "values": [
      {"measurement": "growth", "result": 113, "unit": "%"}
    ]},
    {"smiles": "CC1(C)CCC(C)(C)NC(=S)N1", "values": [
      {"measurement": "growth", "result": 103, "unit": "%"}
    ]},
    {"smiles": "Cc1ccc(S(=O)(=O)Nc2ccc(-c3cc(-c4cccc(F)c4)c(C#N)c(=O)[nH]3)cc2)cc1", "values": [
      {"measurement": "growth", "result": 67.9, "unit": "%"}
    ]},
    {"smiles": "Brc1ccccc1Nc1ccc2nnc(-c3ccncc3)n2n1", "values": [
      {"measurement": "growth", "result": 85.3, "unit": "%"}
    ]}
  ]
}
